Bioassay records as filed in PubChem.
Compounds with a hit are over-represented: about 6.6% of the library has one in this group of screens.
KB-V1 cytotox: kills drug-selected multidrug resistant KB-V1 cells; KB-V1 MDR cells viability, CellTiter-Glo, 72 h; Potency, µM (doses to about 46.1 µM), hits mostly cytotoxic; AID 1347076; 3.4% of 400,000 active; further: on the % scale 0 is the no-effect control and ±100 the full control effect; nearly all actives have a fitted effect of over 60% in size
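Following 72 h at 37 degrees C with compound, KB-V1 cell viability was read by CellTiter-Glo luminescence, medium being phenol-red-free DMEM plus 10% FBS; concentration-response parameters came from normalized, curve-fitted qHTS data.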
KB-3-1 cytotox: kills parental KB-3-1 adenocarcinoma cells. AID 1347075. KB-3-1 viability, CellTiter-Glo ATP luminescence, 72 h. Potency, µM (series often up to 46.1 µM), most hits filed as cytotoxic. 1.4% of 400,000 active; further: on the % scale 0 is the no-effect control and ±100 the full control effect; nearly all actives have a fitted effect of over 60% in size
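Parental KB-3-1 viability, qHTS format: 72 h compound exposure, 37 °C; CellTiter-Glo; media-only wells and DMSO plates as controls; concentration-effect fits on corrected data.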
HepG2 viability: counter-screen for TGF-b inhibitors: cytotoxicity in HepG2 cells; HepG2 CAGA-GFP viability, ATP luminescence, 18 h; Potency, µM (doses to about 46.1 µM), for the others: top-dose activity change, negative = cytotoxicity, actives largely listed as cytotoxic; 0.76% of 410,000 active; AID 588856
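CellTiter-Glo luminescence gave cytotoxicity after 18 hours at 37 degrees C. The cells were HepG2 CAGA-GFP in 1% FBS DMEM, stimulated with 500 pg/mL TGF-beta after compound addition. %Activity was normalised to no-cell wells (complete cell-killing) and DMSO (no toxicity), and curves were fitted and classified.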
TGFb SMAD3 inh: inhibitors of TGF-b signaling | HepG2 CAGA-GFP TGF-b/SMAD3 reporter, GFP fluorescence, 18 h; TGF-beta stimulated, 500 pg/mL final | Potency, µM (titrated, usually from 46.1 µM), without a hit: top-dose activity, negative = inhibition, usual class: inhibitors | AID 588855 | 1.2% of 410,000 active; further: on the % scale 0 is the no-effect control and ±100 the full control effect; nearly all actives have a fitted effect of over 65% in size
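First, reporter cells (HEPG2 CAGA-GFP) rested 2 h at 37 degrees C. Next, compounds were pinned in and TGF-beta added to 500 pg/mL final. After 18 h, GFP was imaged per cell and summed per well.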
HT1080 IDH1KD tx: HT-1080 IDH1 knockdown cell toxicity (counter line); Potency, µM (top dose mostly 46.1 µM), for inactives: top-dose activity, negative = toxicity, most hits filed as cytotoxic; HT-1080 IDH1 knockdown viability, ATP luminescence, 48 h; 2% of 360,000 active;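 further: 0% = DMSO wells and -100% = cell-free medium wells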
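After a 2 h attachment period, IDH1KD HT-1080 cells took pin-transferred compound for 48 h at 37 °C; ATP-based luminescence after 10 min room-temperature reagent incubation reported viability.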
HT1080NT lethal: kills 2HG-producing HT-1080-NT fibrosarcoma cells; HT-1080-NT fibrosarcoma viability, CellTiter-Glo ATP luminescence, 48 h; Potency, µM (series often up to 46.1 µM), without a hit: at the highest dose activity, negative = less viability, most hits filed as cytotoxic; 1.6% of 360,000 active; AID 686970;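 further: NT is the 2HG producing partner of a matched IDH1 knockdown line; 0% = DMSO-treated cells and -100% = media-only wells without cells; nearly all actives have a fitted effect of over 55% in size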
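750 cells/well, RPMI + 5% FBS; 2 h settle, compound pin-transfer, 48 h at 37 degrees C. CellTiter-Glo 10 min RT, luminescence. Normalized to DMSO and media-only wells.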
The depositor's hits bear a star; i = inactive; ? = inconclusive; . = not tested or not shown; ! = a repeat was not active. The call rests on the fitted dose curve; in most records, active means well fitted curve in the direction sought with a large enough effect; inconclusive means small, poorly fitted or top-dose-only effect, or another doubt; inactive means no such curve, though single readings can be large; an effect the other way counts as inactive or inconclusive. Potency means the concentration at half of the fitted maximal effect.

SMILES	KB-V1 cytotox	KB-3-1 cytotox	HepG2 viability	TGFb SMAD3 inh	HT1080 IDH1KD tx	HT1080NT lethal
COc1cc2nc(SCC(=O)NCc3ccco3)n(Cc3ccc(Cl)cc3)c(=O)c2cc1OC	?	10µM*	-6%	-1%	-1%	0%
N#C/C(=C\c1ccc(N2CCOCC2)c([N+](=O)[O-])c1)c1nc2ccccc2[nH]1	10µM*	?	-2%	8%	-6%	-10%
CCCNC(=O)C1CCC(Cn2c(=O)c3sccc3n(CC(=O)NCc3cccc(OC)c3OC)c2=O)CC1 (centres undefined)	i	i	0%	-22%	.	.
CC(C)Oc1ccc(CNC(=O)Nc2ccc3c(c2)N(C)C(=O)c2ccccc2S3)cc1	.	.	-21%	-3%	.	.
CCCCCc1ccc(OCCCC[n+]2ccccc2)c(CCCCC)c1	?	?	-157%	?	8.2µM*	23µM*
CCCCSc1nnc2n(-c3cccc(C)c3)c(=O)c3c4c(sc3n12)CCCC4	i	i	0%	-1%	.	.
O=c1c(Cl)c(NCCCO)cnn1-c1nc2ccccc2[nH]1	i	?	-55%	0%	13µM*	13µM*
Cc1cc(C)cc(N2C(=O)CSC23C(=O)N(CC(=O)NC2CCCCC2)c2ccccc23)c1 (centres undefined)	i	?	-19%	-3%	.	.
COc1ccc(Cn2nnnc2C(c2ccccn2)N2CCN(c3ccc(O)cc3)CC2)cc1 (centres undefined)	i	i	-14%	-17%	.	.
O=C(CC1C[C@H](C(=O)N2CCOCC2)[C@@]2(CCC3CCCC3)c3[nH]c4ccccc4c3CCN2C1=O)NCc1cccc(C(F)(F)F)c1 (some centres undefined)	i	i	4%	24%	10%	16%
COc1ccccc1NC(=O)c1sc2ncn(Cc3ccccc3Cl)c(=O)c2c1C	i	i	4%	-7%	.	.
CC(C)c1ccc(/C=C/C2=NNC(=O)CC2)cc1	0.18µM*	0.73µM*	-15%	14%	-22%	?
CCOc1ccc(NC(=O)CN2C(=O)C(c3ccccc3)=NC23CCC(C)CC3)cc1 (centres undefined)	.	.	-21%	?	.	.
OCc1cc(C(O)CNCCCCCCOCCCCc2ccccc2)ccc1O (centres undefined)	i	i	-75%	?	?	16µM*
Cc1ccccc1C(=O)NC(=S)Nc1ccc(Cc2ccncc2)cc1	i	i	11%	-9%	14%	23%
C/C(=N\NC(=O)c1ccc(-c2ccccc2)cc1)C1C(=O)c2ccccc2C1=O	i	?	-89%	13µM*	-7%	-15%
CN(c1ccc(F)cc1)S(=O)(=O)N1CCCC(C(=O)NCc2ccccc2Cl)C1 (centres undefined)	i	16µM*	-25%	11µM*	.	.
Cc1cc(N2CCOCC2)nc(SCc2c(Cl)cccc2Cl)n1	i	?	-24%	11µM*	-19%	-18%
COc1ccc(OC)c(/C=N/NC(=O)c2cc3c(OC)cccc3[nH]2)c1	i	i	-48%	7%	-7%	-3%
Cc1ccc(CCNC(=O)c2cc3n(n2)CCCN(Cc2ccc(C)cc2)C3=O)cc1	i	i	-19%	-21%	.	.
O=C(CSc1nnc(COc2ccc(F)cc2)o1)N1c2ccccc2CCc2ccccc21	6.5µM*	i	8%	?	?	-23%
Cc1ccc(S(=O)(=O)N(C)C)cc1NC(=O)CSc1nc2ccccc2[nH]1	15µM*	i	11%	0%	0%	1%
CCCCSC1=N/C(=C/c2ccsc2)C(=O)N1c1ccccc1	16µM*	i	-1%	?	-3%	8%
CC(=O)Nc1nc(C)c(-c2csc(Nc3cccc(C(C)=O)c3)n2)s1	?	?	-12%	?	-4%	?
Nc1c(C(=O)CSc2nc3ccccc3o2)c(=O)[nH]c(=O)n1C1CC1	i	1.3µM*	-30%	-1%	?	-10%
SMILES	KB-V1 cytotox	KB-3-1 cytotox	HepG2 viability	TGFb SMAD3 inh	HT1080 IDH1KD tx	HT1080NT lethal
CC(C)(C)n1ncc2c(=O)n(Cc3ccc(C#N)cc3F)cnc21	.	.	-8%	-8%	.	.
Cn1cnc2c(NCc3ccco3)ncnc21	i	i	-2%	5%	4%	5%
CC(C)(C)NC(=O)NC(=O)COC(=O)c1cccc(NS(=O)(=O)c2ccc(F)c(F)c2)c1	i	i	-7%	0%	-16%	-23%
CC(O)CN(C)CC/C=C1/c2ccccc2CSc2ccccc21 (centres undefined)	i	i	-19%	-3%	1%	-8%
C=C1CCc2c([nH]c3ccc(OCC(C)C)cc23)C1=O	?	?	2.5µM*	5µM*	13µM*	7.3µM*
Cc1ccccc1-c1nc2scc(CCNC(=O)c3ccco3)n2n1	i	i	-6%	-1%	.	.
Cc1cc(C)nc(NS(=O)(=O)c2ccc(NC(=O)c3nc(SC(C)C)ncc3Cl)cc2)n1	i	i	-48%	-14%	.	.
CCNc1ccc(Br)cc(C(=O)/C=C/c2ccccc2Cl)c1=O	23µM*	?	-61%	37%	13µM*	?
COc1cccc(CN2CCCC(C(=O)Nc3ccc(-c4cscn4)cc3)C2)c1 (centres undefined)	21µM*	?	-11%	-45%	-11%	-16%
CCc1ccc(S(=O)(=O)NCc2nc3cccnc3n2Cc2ccccc2Cl)cc1	.	.	-1%	?	.	.
O=C(NN=C1c2ccccc2-c2ccccc21)c1ccccc1	i	?	-24%	-10%	-4%	-29%
O=C(Nc1ccccc1)c1ccc(S(=O)(=O)NCc2ccco2)cc1	i	i	-2%	9%	-9%	2%
CC1=CC(=O)C=CC1=Nc1ccc(N(C)C)cc1	?	?	-91%	25µM*	?	?
O=C(NNC1=C(C(=O)C(F)(F)F)CCC1)c1cccnc1	i	i	-2%	-4%	2%	-1%
O=C(Nc1ccc2nc3n(c(=O)c2c1)CCCC3)c1cccc(F)c1	i	i	-2%	7%	3%	2%
CCOc1ccc(CNC(=O)c2ccc(Sc3ccc(Cl)cc3)c(NC(C)=O)c2)cc1OC	i	i	-33%	11µM*!	-14%	-14%
Cc1ccccc1CN1CCN(C(C)C(=O)NCc2ccccc2)CC1 (centres undefined)	i	i	21%	-2%	-11%	-25%
COc1cc(/C=C(\C#N)c2nc3ccccc3s2)ccc1OCC(=O)Nc1ccccc1	9.2µM*	?	-29%	-3%	7%	9%
CCc1ccc(OC(C)C(=O)N2CCC(c3nc4ccccc4s3)CC2)cc1 (centres undefined)	15µM*	?	-27%	?	.	.
